We go through 23 compounds from PubChem BioAssay (Tox21).

A short description of test [1]: qHTS assay to identify small molecule agonists of the vitamin D receptor (VDR) signaling pathway - cell viability counter screen (AID 743224). Further: nearly all actives have a fitted effect of over 50% in size. Further: potency means the concentration at half of the fitted maximal effect. The procedure, abridged:
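Here cell health was gauged by luminescent ATP detection (CellTiter-Glo, 30 min RT) in VDR-bla cells that had been incubated with test compounds for 16 h at 37C and 5% CO2.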
For orientation: qHTS replaces the single test concentration by a dilution series.

Test [2] in a line: qHTS assay to identify small molecule antagonists of the vitamin D receptor (VDR) signaling pathway - cell viability counter screen (AID 743225). Further: on the % scale 0 is the no-effect control and ±100 the full control effect; nearly all actives have a fitted effect of over 50% in size. An outline of the steps:
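Read-out: CellTiter-Glo luminescence measured 30 min after reagent addition at room temperature. Cells were VDR-bla HEK 293T exposed 16 h at 37C, 5% CO2, to compound with 3 nM final calcitriol agonist.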

Test [3] can be described thus: qHTS assay to identify small molecule agonists of the NFkB signaling pathway (AID 1159509; active means well fitted curve in the direction sought with a large enough effect in the signal ratio in the repeat runs, not every such curve was filed as active; the % refers to the signal ratio; further: on the % scale 0 is the no-effect control and ±100 the full control effect). An outline of the steps:
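NFkB-bla ME-180 cells with a beta-lactamase reporter under an NF-kB response element were plated overnight, treated with compounds in DMSO for 5 hr at 37 C, then loaded with FRET substrate for 1.5 hr at room temperature.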

A short description of test [4]: qHTS assay to identify small molecule agonists of the NFkB signaling pathway - cell viability counter screen (AID 1159515; calls by dose curve; further: on the % scale 0 is the no-effect control and ±100 the full control effect; nearly all actives have a fitted effect of over 55% in size). An outline of the steps:
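5 hr compound treatment of NFkB-bla ME-180 cells (2,000/well, seeded overnight beforehand), followed by reporter substrate for 1.5 hr. CellTiter-Glo added afterward; luminescence after 30 min RT.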

Test [5] is described as follows: qHTS assay to identify small molecule agonists of the endoplasmic reticulum stress response signaling pathway - cell viability counter screen (AID 1159517; calls by dose curve;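 further: HeLa cells carrying an ER stress response element beta-lactamase reporter; on the % scale 0 is the no-effect control and ±100 the full control effect; nearly all actives have a fitted effect of over 50% in size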). The procedure, abridged:
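Counter-screen wells were identical to the reporter wells. Cells were plated at 1,500 per well and dosed for 5 hr, then read for luminescence 30 min after CellTiter-Glo addition.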

A short description of test [6]: qHTS assay to identify small molecule agonists of the AP-1 signaling pathway - cell viability counter screen (AID 1159525; calls by dose curve; further: nearly all actives have a fitted effect of over 55% in size). The procedure, abridged: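 AP-1-bla ME-180 cells in Opti-MEM with 0.5% dialyzed FBS, compound exposure 5 h at 37 C in 15-point titration. Viability read in the same wells as ATP content by CellTiter-Glo luminescence, normalised to tetra-n-octylammonium bromide and DMSO controls.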

Test [7] is described as follows: qHTS assay to identify small molecule agonists of the AP-1 signaling pathway (AID 1159526; calls by dose curve; further: potency means the concentration at half of the fitted maximal effect; on activation: on the % scale 0 is the no-effect control and ±100 the full control effect).
For test [8], the target named is Retinoic acid receptor RXR-alpha (Homo sapiens) (UniProt P19793). The test can be described thus: qHTS assay to identify small molecule agonists of the RXR signaling pathway (AID 1159527; calls by dose curve; further: on the % scale 0 is the no-effect control and ±100 the full control effect; nearly all actives have a fitted effect of over 35% in size). An outline of the steps:
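Read-out: beta-lactamase FRET ratio (405 nm excitation, 460 and 530 nm emission) after 2 hr substrate loading at room temperature. Cells were RXR-alpha-UAS-bla HEK 293T treated with compounds for 16 hr in 2% charcoal-stripped FBS medium.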

Test [9] in a line: qHTS assay to identify small molecule agonists of the RXR signaling pathway - cell viability counter screen (AID 1159529). Further: on the % scale 0 is the no-effect control and ±100 the full control effect; nearly all actives have a fitted effect of over 50% in size. The procedure, abridged:
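HEK 293T RXRa-bla cells, 2% CS-FBS; 5 h settle; cpd 16 h 37 C, 5% CO2; CellTiter-Glo 30 min RT, luminescence. Tetraoctyl ammonium bromide as positive control.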

Test [10] can be described thus: qHTS assay to identify small molecule antagonists of the retinoid acid receptor (RAR) signaling pathway - cell viability counter screen (AID 1159551). Further: on the % scale 0 is the no-effect control and ±100 the full control effect; nearly all actives have a fitted effect of over 35% in size. The procedure, abridged:
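Seed C3RL4 cells; next day add compound, then retinol to 1 uM final; incubate 6 h at 37 C; add CellTiter-Glo; read luminescence after 30 min at RT.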

Test [11] is described as follows: qHTS assay to identify small molecule antagonists of the retinoic acid receptor (RAR) signaling pathway (AID 1159552; further: nearly all actives have a fitted effect of over 50% in size; further: potency means the concentration at half of the fitted maximal effect; on activity, negative = inhibition: on the % scale 0 is the no-effect control and ±100 the full control effect). The procedure, abridged:
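Cells of the C3RL4 line were seeded, incubated overnight, then dosed with compounds in DMSO followed immediately by retinol (1 uM final). Six hours later luciferase detection reagent went in; signal was measured after 30 min at RT.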

Test [12] is described as follows: qHTS assay to identify small molecule agonists of the retinoic acid receptor (RAR) signaling pathway (AID 1159553). Further: potency means the concentration at half of the fitted maximal effect. On activation: on the % scale 0 is the no-effect control and ±100 the full control effect. The following applies: C3RL4 RARE luciferase reporter, agonist, 6 h; activation: at 73.3 µM (top of the series). An outline of the steps: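 Activation of retinol signaling was monitored via a RARE luciferase reporter in C3RL4 cells. After 6 hr compound treatment at 37 C, detection reagent was added for 30 min at room temperature before luminescence reading.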

A short description of test [13]: qHTS assay to identify small molecule antagonists of the retinoid-related orphan receptor gamma (ROR-gamma) signaling pathway - cell viability counter screen (AID 1159520). Further: nearly all actives have a fitted effect of over 50% in size. Further: potency means the concentration at half of the fitted maximal effect. The procedure, abridged:
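Tet-on ROR gamma CHO cells were given compounds for 2 hr, then doxycycline hyclate at 1 uM final, and incubated 16 hr at 37 C. Viability was measured as ATP content by CellTiter-Glo luminescence.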

The target of test [14] is Nuclear receptor ROR-gamma (Homo sapiens) (UniProt P51449). The test can be described thus: qHTS assay to identify small molecule antagonists of the retinoid-related orphan receptor gamma (ROR-gamma) signaling pathway (AID 1159521; further: nearly all actives have a fitted effect of over 50% in size; further: potency means the concentration at half of the fitted maximal effect). The procedure, abridged: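 CHO Tet-on RORγ, RORE-luc reporter. Cpd 2 h pre-incubation, then dox hyclate 1 uM final, 16 h, 37 C/5% CO2. ONE-Glo luminescence; decrease = antagonist.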

The structures appear in SMILES notation. Inconclusive results are not listed. Unmarked numbers belong to inactive results. Calls of active or inactive are those of the source. Unless noted, the call rests on the fitted dose curve; in most records, active means well fitted curve in the direction sought with a large enough effect in the repeat runs; inconclusive means weak or mixed curves; inactive means no such curve, though single readings can be large; an effect the other way counts as inactive or inconclusive.

Retinoic acid receptor RXR-alpha (Homo sapiens), sequence (P19793 whole entry, looked up): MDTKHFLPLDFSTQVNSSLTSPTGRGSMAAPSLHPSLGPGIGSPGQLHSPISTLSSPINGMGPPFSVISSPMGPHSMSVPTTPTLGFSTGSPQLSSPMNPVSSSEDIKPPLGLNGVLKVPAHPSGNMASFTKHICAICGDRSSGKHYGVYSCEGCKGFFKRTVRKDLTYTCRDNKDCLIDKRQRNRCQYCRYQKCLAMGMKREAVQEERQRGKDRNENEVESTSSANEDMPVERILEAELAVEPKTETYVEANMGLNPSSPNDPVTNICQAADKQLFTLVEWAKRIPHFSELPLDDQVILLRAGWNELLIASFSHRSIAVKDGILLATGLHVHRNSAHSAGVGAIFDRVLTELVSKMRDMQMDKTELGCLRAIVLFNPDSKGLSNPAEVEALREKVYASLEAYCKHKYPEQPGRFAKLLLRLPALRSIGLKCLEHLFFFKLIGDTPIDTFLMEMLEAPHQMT

For `CC(C)=CC(=O)C=C(C)C`, the Potency entry in test [1], in [2], in test [3], in test [4], in test [5] and in test [6] was “inactive” each time. The Potency entry in [7], in test [8], in [9], in test [10], in [11] and in test [12] was “inactive” in each case.

Take `CC1CC(OC(=O)C(O)c2ccccc2)CC(C)(C)N1C` (configuration not stated): the Potency entry in test [1], in test [2], in test [3], in test [4], in [13] and in test [14] was “inactive” each time. The Potency entry in test [7], in test [9], in test [10], in test [11] and in test [12] was “inactive” in each case.

As to `Cc1cc(=O)c2c(O)c3c(O)cc(=O)c4c3c3c(cc(O)c1c23)C(C)(C)C=4O`, the Potency in test [1] is 0.731 µM (active); in [13], 1.64 µM (active); in test [14] it was 0.82 µM (active). Moreover, the Potency entry in [3] and in [4] was “inactive” in each case. Also, in [6], the viability change, negative = cytotoxic is 5.76% [at 15.8 µM]. The activation in [7] was -0.228% [at 15.8 µM]. Also, the activity, negative = inhibition in test [11] is -5.37% [at 19 µM].

As to `C[C@@]12CCC[C@H]1[C@@H]1CC[C@H]3C[C@@H](O)CC[C@]3(C)[C@H]1CC2`, the Potency entry in test [2], in test [3], in [4], in [5], in test [10] and in [11] was “inactive” in each case. For the same compound, in [14], the Potency was 13.3 µM (active).

With `c1cc(N(CC2CO2)CC2CO2)ccc1Cc1ccc(N(CC2CO2)CC2CO2)cc1` (configuration not stated), the Potency result in test [2], in test [3], in test [4], in test [5], in test [6] and in [9] was “inactive” each time. Besides, the Potency result in test [10] and in test [11] was “inactive” throughout. For the same compound, in [12], the Potency is 30.6 µM (active).

Regarding `OC(CCN1CCCC1)(c1ccccc1)C1CCCCC1` (configuration not stated), the Potency entry in test [1], in test [2], in [3], in test [4], in [13] and in [14] was “inactive” each time. Besides, the Potency result in [6], in test [8], in test [9], in test [10] and in test [12] was “inactive” throughout.

As for `O=C1Cc2cc(Cl)ccc2N1`, the Potency result in [1], in [2], in test [3], in [4], in test [13] and in test [14] was “inactive” throughout. Besides, the Potency result in [7], in [8], in [9], in test [10] and in [12] was “inactive” throughout.

Regarding `CN(C)CCN1C(=O)c2ccccc2N(C)c2ccccc21`, the Potency entry in [1], in test [2], in test [3], in test [4], in test [13] and in test [14] was “inactive” in each case. Also, the Potency entry in [6], in [8], in [9], in [10], in [11] and in test [12] was “inactive” throughout.

With `CCC1NC(=O)c2cc(S(N)(=O)=O)c(Cl)cc2N1` (configuration not stated), the Potency result in test [1], in test [2], in [3], in [4], in [13] and in test [14] was “inactive” each time. In addition, the Potency entry in [6], in test [7], in test [8], in [9] and in [10] was “inactive” throughout.

Consider `CC(=O)Oc1ccc([N+](=O)[O-])cc1CCl`, for which the Potency result in test [1], in test [2], in test [3], in test [4], in test [5] and in test [14] was “inactive” each time. In addition, the Potency result in test [7], in test [8], in test [9], in test [10] and in [11] was “inactive” in each case. Moreover, the Potency in [12] is 68.6 µM (active).

`c1ccc(C[n+]2cccc3ccccc32)cc1`: the Potency result in test [3], in [4], in [13], in test [14], in [6] and in test [7] was “inactive” throughout. The Potency entry in test [9], in [10], in [11] and in test [12] was “inactive” each time.

Consider `O=C(Cn1ccnc1[N+](=O)[O-])NCCO`, for which the Potency result in [1], in test [2], in test [3], in test [4], in test [13] and in [14] was “inactive” in each case. Besides, the Potency result in test [7], in test [8], in [9], in test [10], in test [11] and in test [12] was “inactive” throughout.

On to `C[C@]1(Cn2ccnn2)[C@H](C(=O)O)N2C(=O)C[C@H]2S1(=O)=O`, for which the Potency result in test [1], in test [2], in test [3], in test [4], in test [5] and in [6] was “inactive” in each case. The Potency entry in test [9] and in [10] was “inactive” in each case.

In the case of `O=C(OCC(O)CO)c1ccccc1Nc1ccnc2cc(Cl)ccc12` (configuration not stated), the Potency entry in test [2], in [3], in test [4], in test [5], in test [6] and in test [7] was “inactive” in each case. In addition, the Potency entry in test [9], in test [10] and in test [11] was “inactive” throughout.

In the case of `CC(C)C=O`, the Potency entry in test [1], in [2], in test [3], in test [4], in test [13] and in test [14] was “inactive” each time. Besides, the Potency result in [7], in test [9], in test [10], in test [11] and in test [12] was “inactive” each time.

`O=C1NCCN1CCO`: the Potency result in test [1], in test [2], in test [3], in test [4], in test [5] and in test [6] was “inactive” each time. Moreover, the Potency entry in [7], in [8], in test [9], in test [10], in test [11] and in test [12] was “inactive” each time.

`CCOc1cccc(-n2cc(C(=O)N3CCN(c4cc(C(=O)O)c5ccccc5c4)CC3)nc2-c2ccc(C)cc2)c1`: the Potency entry in [3], in test [4], in test [5], in test [9], in [10] and in [11] was “inactive” each time. Besides, in test [12], the Potency result is “inactive”.

`CC=C(Cl)Cl`: the Potency result in [1], in test [2], in test [3], in test [4], in test [13] and in test [14] was “inactive” in each case. Further, the Potency result in test [7], in test [8], in [9], in test [10], in [11] and in test [12] was “inactive” each time.

With `C/C=C/C=C/C=O`, the Potency entry in test [1], in test [2], in [3], in test [4], in test [5] and in [6] was “inactive” throughout. The Potency entry in [8], in test [9] and in [10] was “inactive” throughout.

For `CC1CC(C)C(=O)C1=O` (configuration not stated), the Potency result in test [1], in test [2], in [3], in test [4], in test [5] and in [7] was “inactive” in each case. In addition, the Potency result in [9] and in test [10] was “inactive” each time.

In the case of `CCCCC(CC)COP(=O)(O)O` (configuration not stated), the Potency result in [1], in [2], in [3], in test [4], in test [13] and in test [14] was “inactive” in each case. Also, the Potency entry in [6], in test [9], in [10], in test [11] and in test [12] was “inactive” throughout. The Potency in test [7] is 39.6 µM (active).

For the compound `C/C=C\C/C=C/CCCCCCCCOC(C)=O`, the Potency entry in test [3], in test [4], in [5], in [14], in [10] and in test [12] was “inactive” each time.

As to `CN(C(=O)CN(CCO)CC(=O)N(C)C(C)(C)Cc1ccccc1)C(C)(C)Cc1ccccc1`, the Potency entry in test [1], in [3], in test [4], in test [5] and in test [12] was “inactive” each time. Further, the Potency in [14] is 26.6 µM (active); in test [11] it was 29.8 µM (active).
